Screening data as filed in PubChem BioAssay.
This is a sample that favours compounds with a hit; in the whole collection about 3.6% have one here.
LGR2 antag: Drosophila LGR2 receptor signaling inhibition; HEK293 LGR2, CRE-luciferase, bursicon-stimulated, 4 h; inhibition, % at 9.99 µM; actives 0.35% (n = 380,000); AID 720647;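 active = drop in luminescence signal, shown as inhibition above about 50% in the replicate tests, limit read from the data, passing the limit was not always enough; inconclusive = probably only some replicates passing the limit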;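 note: agonist challenge used bursicon conditioned medium at about half maximal strength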
LMP1 NFkB inh: reduces LMP1-driven NF-kappaB luciferase signal; LMP1-induced NF-kappaB luciferase reporter cells, luminescence; inhibition, % at 12.5 µM; actives 0.69% (n = 350,000); AID 504558; in the data active = inhibition above about 41%; inconclusive = no clear call, values can overlap the other calls;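 note: 0% = neutral control wells and 100% = reference inhibitor control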
HSF1 activator: increases HSF-1 driven luciferase reporter signal | NIH3T3-HGL HSF-1 luciferase reporter, MG132, 8 h; 100% = twice DMSO control signal | activation, % at 9 µM | actives 1.7% (n = 300,000) | AID 504408;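 active = mean replicate activation of at least 50% with a set share of replicates each reaching 50%; inconclusive = only one of those two conditions met; inactive = mean below 50% and too few replicates reaching it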;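 note: 0% = median of the neutral control wells and 100% = twice that signal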
TWEAK Fn14 block: inhibitors of TWEAK-Fn14 interaction signaling. TWEAK-stimulated Fn14 reporter cells, luciferase luminescence, 8 h. inhibition, % at 10 µM. actives 2% (n = 360,000). AID 1159606; in the data active = inhibition above about 50%
TROY NFkB inh: blocks TROY-dependent signaling in reporter cells; Q293 LMP1-TROYcd NF-kB luciferase reporter, 4 h; inhibition, % at 10 µM; actives 0.98% (n = 360,000); AID 1347056;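 active = compounds whose plate-normalised and pattern-corrected inhibition of the luciferase reporter signal at the single screening dose is 50% or more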
HSF1 inh: HSF1 inhibition; activity change, negative = inhibition, % at 7.5 µM (by protocol); actives 0.77% (n = 300,000); NIH3T3-HGL HSE-luciferase, MG132-induced, luminescence 8 h; active compounds read low; AID 2098;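 active = more than half of replicate wells show activity change below -50%, luminescence cut by over half; inconclusive = some wells, but at most half, below -50%; inactive = no replicate well below -50%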;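 note: luciferase reports HSF-1 transcriptional activity via heat shock element; 0% = median of DMSO wells and -100% = zero luminescence signal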
An asterisk follows results filed as active; ? = inconclusive; · = no result shown.

SMILES	LGR2 antag	LMP1 NFkB inh	HSF1 activator	TWEAK Fn14 block	TROY NFkB inh	HSF1 inh
CCc1ccc(OCC(=O)c2c(O)c3ccccc3oc2=O)cc1	11.3	5.4	33.7	15.8	58.7*	5.0
O=C1c2ccc(Cl)cc2S(=O)(=O)c2cccc(C(=O)N3CCC(Cc4ccccc4)CC3)c21	?	-0.2	·	-55.7	65.4*	·
COc1ccc2c(c1)/C(=N/N1C(=O)c3ccccc3C1=O)C(=O)N2	·	·	0.6	·	·	-5.7
C[C@@H](NC(=O)[C@@H]1[C@@H](CO)[C@@H]2Cn3c(ccc(-c4ccncc4)c3=O)[C@H]1N2C)c1ccccc1	6.0	·	·	·	·	·
O=C(COc1ccccc1-c1ccccc1)NN=C1CCCC1	1.8	-1.1	·	5.4	3.8	·
COC(=O)N/N=C/c1cc(N=Nc2ccccc2Cl)ccc1O	-13.2	1.2	6.4	20.9	-19.3	8.7
CCCCNS(=O)(=O)c1ccc(NC(=O)C(Sc2ccccc2)c2ccccc2)cc1 (stereo unspecified)	13.4	-1.3	25.2	62.7*	42.8	-3.7
O=[N+]([O-])c1ccc(O)c(C=Nc2ccc3c(c2)OCCO3)c1	-43.4	14.3	-67.6	67.4*	55.5*	-64.4*
O=C(Nc1ccc(N2CCN(C(=O)c3ccc(Cl)cc3)CC2)cc1)c1ccc2c(c1)OCCO2	25.9	25.4	5.3	91.7*	69.5*	-9.6
COc1ccc(-c2nnc3ccc(SCC(=O)Nc4nc5ccc(C)cc5s4)nn23)cc1OC	-8.9	-16.2	3.5	98.4*	87.4*	2.1
Cc1ccc(S(=O)(=O)N(C)C[C@H]2Oc3ccc(NC(=O)c4ccncc4)cc3CC(=O)N([C@@H](C)CO)C[C@@H]2C)cc1	-21.4	·	·	·	·	·
O=C(NCCO)c1cccc(Nc2nc(-c3ccccc3)c3cc(Cl)ccc3n2)c1	·	10.9	2.0	51.0*	22.1	-8.0
Cc1cc(C)nc(SCCC(=O)Nc2ccccc2C)n1	·	6.0	6.9	106.3*	-18.1	2.5
COc1ccccc1NC(=O)N(Cc1ccco1)Cc1cc2c(C)ccc(C)c2[nH]c1=O	·	-0.7	4.1	-2.1	2.8	6.2
CS(=O)(=O)N1N=C(c2ccc(Br)cc2)CC1c1cccs1 (stereo unspecified)	·	-31.9	52.3*	-18.1	-47.5	28.3
CNC[C@@H]1Oc2c(NC(=O)c3ccncc3)cccc2C(=O)N([C@@H](C)CO)C[C@@H]1C	22.8	·	·	·	·	·
COCC(=O)N(C)C[C@H]1Oc2cc(C3=CCCC3)ccc2S(=O)(=O)N([C@H](C)CO)C[C@H]1C	6.7	·	·	·	·	·
Cc1ccccc1OCC(=O)Nc1sc2c(c1C#N)CC(C)(C)NC2(C)C	-26.2	-13.9	-1.2	30.7	7.5	-5.3
Cn1c(CO)cnc1SCC(=O)c1ccc(Cl)cc1	-21.7	20.4	80.4*	-23.6	-8.7	48.3
C[C@H](CO)N1C[C@H](C)[C@@H](CN(C)C(=O)c2ccc3c(c2)OCO3)Oc2ncc(C#Cc3ccccc3F)cc2C1=O	-21.9	·	·	·	·	·
O=C(Nc1ccccc1N1CCCCC1)C1CCN(S(=O)(=O)c2ccccc2C(F)(F)F)CC1	3.5	9.8	-69.3	16.6	3.1	-57.9*
COCC#Cc1cnc2c(c1)C(=O)N([C@H](C)CO)C[C@H](C)[C@@H](CN(C)C(=O)CCN1CCCCC1)O2	-18.5	·	·	·	·	·
Cc1cc(S(=O)(=O)N2CCCC2)ccc1OCC(=O)NCc1ccccc1	-3.5	1.9	-83.1	-13.4	18.5	-77.2*
O=C(/C=C/c1ccc(Cl)cc1Cl)Nc1cccc(S(=O)(=O)NC2=NCCC2)c1	?	-4.1	62.6*	26.1	-9.2	23.5
CN(C)c1ccc(C(C[N+](=O)[O-])c2c(N)n(C)c(=O)n(C)c2=O)c(F)c1C#N (stereo unspecified)	7.3	6.9	66.4*	5.7	-12.8	53.0
SMILES	LGR2 antag	LMP1 NFkB inh	HSF1 activator	TWEAK Fn14 block	TROY NFkB inh	HSF1 inh
Cc1ccsc1/C=C1/SC(N2CC(C)OC(C)C2)=NC1=O (stereo unspecified)	-0.4	1.2	51.5*	-2.1	-43.9	24.7
COC(=O)C[C@@H]1CC[C@@H]2[C@@H](COc3ccc(NS(=O)(=O)c4ccccc4Cl)cc3C(=O)N2C)O1	11.6	·	·	·	·	·
Cc1nn(Cc2ccccc2)c(C)c1NC(=O)c1noc2c1CCc1ccccc1-2	·	3.8	-72.0	24.0	38.6	-67.2*
C[C@H](CO)N1C[C@H](C)[C@@H](CN(C)C(=O)Nc2cccc3ccccc23)Oc2ccc(NC(=O)C3CCCCC3)cc2C1=O	-4.2	·	·	·	·	·
O=C(C[C@@H]1C[C@@H]2c3cc(NC(=O)c4cccnc4)ccc3O[C@@H]2[C@@H](CO)O1)NCC1CC1	0.6	·	·	·	·	·
COc1ccc(C2Nc3ccccc3C(=O)N2NS(=O)(=O)c2ccc(C)cc2)cc1 (stereo unspecified)	4.2	-8.4	56.8*	10.3	-30.8	46.6
CCOc1ccc(C(=O)CCc2nc3ccccc3s2)cc1	·	-12.7	-43.2	45.5	54.2*	-34.4
O=C(CCN1CCCCC1)N[C@H]1C=C[C@H](CC(=O)N2CCC(Cc3ccccc3)CC2)O[C@H]1CO	7.8	·	·	·	·	·
Cc1ccc(S(=O)(=O)NCC[C@H]2CC[C@@H](NC(=O)c3cnccn3)[C@@H](CO)O2)cc1	-15.4	·	·	·	·	·
CCC(=O)Nc1ccc2c(c1)C(=O)c1ccccc1C2=O	·	-8.3	32.0	-17.7	-55.4	19.7
Cc1cc(C(=O)Nc2ccc(S(=O)(=O)Nc3onc(C)c3C)cc2)c(C)o1	·	-3.4	-0.2	10.7	-14.9	-4.4
C[C@H]1CN([C@@H](C)CO)C(=O)c2cccc(NC(=O)c3ccncc3)c2O[C@@H]1CN(C)C(=O)NC1CCCCC1	-0.7	·	·	·	·	·
O=c1c(Br)c(Br)cnn1-c1ccccc1	5.1	1.8	·	92.8*	77.3*	·
COc1ccc(Oc2cn[nH]c2-c2ccc(O)cc2O)cc1	·	4.1	·	12.6	·	·
O=C(COc1ccccc1)NNC(=S)NC(=O)c1ccccc1	-46.0	-4.3	-15.3	1.3	-6.3	-6.9
CCNC(=O)C[C@@H]1C=C[C@H](NC(=O)NC2CCCCC2)[C@H](CO)O1	-7.4	·	·	·	·	·
CC(=O)COc1ncn(-c2ccccc2)n1	·	-2.2	-7.6	87.2*	·	5.8
CCC(=O)N1C[C@H](C)[C@@H](OC)CN(C)C(=O)c2ccc(NC(=O)c3cc(C)on3)cc2OC[C@H]1C	-3.1	·	·	·	·	·
NC(=O)c1cc(Sc2ccccc2)nc2ccccc12	-19.0	17.1	·	45.1	9.3	·
CO[C@@H]1CN(C)C(=O)c2ccc(NS(=O)(=O)c3cn(C)cn3)cc2OC[C@@H](C)N(CCC(F)(F)F)C[C@@H]1C	8.9	·	·	·	·	·
COc1ccc(Nc2oc(COc3ccccc3OC)nc2C#N)cc1	·	56.4*	26.6	55.0*	0.7	4.8
Cc1ccc(/C=C/C(=O)Nn2cnnc2)cc1	·	-31.1	25.6	57.0*	-12.3	13.1
C/C(CC(=O)Nc1ccccc1C(F)(F)F)=N\NC(=O)c1cnccn1	1.2	3.6	-88.0	-5.6	-34.3	-84.3*
